# Assay results taken from PubChem BioAssay (NCATS).
# Several values for one entry are separate records, joined by “and”; a condition that tells them apart may be missing. Equal entries are not always repeated. Inconclusive results are not listed. A call without a number means that no potency is given here. Activity calls are given as the source filed them. Calls come from the whole dose curve; as a rule, active = well fitted curve in the direction sought with a large enough effect; inconclusive = small, poorly fitted or top-dose-only effect, or another doubt; inactive = no such curve, though single readings can be large; an effect the other way counts as inactive or inconclusive.
# Key:
# [1] = tested on: Zika virus NS2B-NS3 protease (unlinked complex); experiment: Primary screen GU Rhodamine qHTS for Zika virus inhibitors: Unlinked NS2B-NS3 protease assay (AID 1347159); note: nearly all actives have a fitted effect of over 60% in size; note: potency is the fitted concentration of half-maximal effect
# Summary of the method: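 Percent inhibition derives from the 15-min fluorescence change (ex 480, em 540 nm), normalized to no-enzyme and no-inhibitor wells. Reactions contained 25 nM NS2B-NS3 complex and 1.5 microM substrate in 10 mM Tris-HCl pH 8.0.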
# [2] = molecular target: Lysine-specific demethylase 5B (Homo sapiens) (UniProt Q9UGL1); experiment: Optimization screen for KDM5B Histone Demethylases FDH coupled qHTS against the LOPAC library (AID 1347166)
# Summary of the method: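 KDM5BDeltaAP (200nM final) preincubated 10 min with compound, then 12.5uM H3K4Me3, 25uM a-ketoglutarate, ascorbate, Fe(II), NAD+ and FDH added; 50mM HEPES pH 7.5, 0.01% Tween-20. NADH fluorescence (340/450 nm) change over 30 min, room temperature.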
# [3] = Vero cells viability qHTS for Zika virus inhibitors (AID 1347167)
# Summary of the method: (§1)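 Compounds were tested in concentration series on cells grown in DMEM containing 4% FBS. After 24 to 48 hours, cellular ATP was measured by luminescence with CellTiter Glo.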
# [4] = HepG2 cells viability qHTS for Zika virus inhibitors (AID 1347168)
# Summary of the method: as §1
# [5] = Tertiary RLuc qRT-PCR qHTS assay for Zika virus inhibitors (AID 1347169); note: nearly all actives have a fitted effect of over 55% in size; note: potency is the fitted concentration of half-maximal effect
# Summary of the method: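 Orthogonal cell-based infection assay using recombinant ZIKV-RLuc (Cambodian) in Vero cells; compound added prior to virus at MOI 1-2. Incubation lasts 48-72 hrs at 37 degrees C before live-cell Renilla substrate is added and luminescence measured.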
# [6] = Confirmatory screen GU Rhodamine qHTS for Zika virus inhibitors qHTS (AID 1347157); conditions: purified enzyme assay, Rhodamine110 substrate fluorescence, 15 min; note: potency is the fitted concentration of half-maximal effect; nearly all actives have a fitted effect of over 70% in size
# Summary of the method: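 Percent inhibition came from the 15-min rise in Rhodamine110 fluorescence (1.5 microM substrate, ~15% conversion), normalized to no-inhibitor and no-enzyme wells and Hill-fitted. Unlinked protease, 25 nM, pH 8.0 Tris buffer; compounds up to 114 microM, 15-min preincubation.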
# [7] = Confirmatory screen NINDS Rhodamine qHTS for Zika virus inhibitors (AID 1347161); note: nearly all actives have a fitted effect of over 60% in size; note: potency is the fitted concentration of half-maximal effect
# Summary of the method: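 qHTS dose-response: 25 nM linked protease, pH 8.0 Tris/Tween buffer, cpd titration, 15 min RT preinc, 1.5 microM Rhod110 peptide, 15 min reaction (~15% conversion), Ex480/Em540; 4-parameter Hill fit.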
# [8] = tested on: Zika virus NS2B-NS3 protease (linked); experiment: 384 well plate NINDS AMC confirmatory qHTS for Zika virus inhibitors (AID 1347163); conditions: Recombinant NS2B-NS3 protease, Ac-VKTGKR-AMC fluorescence; note: potency is the fitted concentration of half-maximal effect; nearly all actives have a fitted effect of over 50% in size
# Summary of the method: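 Linked NS2B-NS3 protease (final 5 nM, 30 nM or 60 nM) was preincubated with compounds (final up to 1 mM) for ~15 minutes. Ac-VKTGKR-AMC substrate (final 30 microM) then reacted for 25 minutes at room temperature in the dark. Fluorescence (ex 355/em 460 nm) was normalized to no-enzyme and no-inhibitor controls.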
# [9] = tested on: Zika virus NS2B-NS3 protease (linked construct); experiment: 384 well plate NINDS Rhodamine confirmatory qHTS for Zika virus inhibitors (AID 1347164); note: nearly all actives have a fitted effect of over 65% in size; note: potency is the fitted concentration of half-maximal effect
# Summary of the method: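 Compounds are incubated about 15 minutes with linked protease (5, 30 or 60 nM final). Rhodamine 110-tagged Ac-LKRR substrate (10 microM final) is added and fluorescence measured after 25 minutes.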
# Lysine-specific demethylase 5B (Homo sapiens), sequence (Q9UGL1 whole entry, looked up): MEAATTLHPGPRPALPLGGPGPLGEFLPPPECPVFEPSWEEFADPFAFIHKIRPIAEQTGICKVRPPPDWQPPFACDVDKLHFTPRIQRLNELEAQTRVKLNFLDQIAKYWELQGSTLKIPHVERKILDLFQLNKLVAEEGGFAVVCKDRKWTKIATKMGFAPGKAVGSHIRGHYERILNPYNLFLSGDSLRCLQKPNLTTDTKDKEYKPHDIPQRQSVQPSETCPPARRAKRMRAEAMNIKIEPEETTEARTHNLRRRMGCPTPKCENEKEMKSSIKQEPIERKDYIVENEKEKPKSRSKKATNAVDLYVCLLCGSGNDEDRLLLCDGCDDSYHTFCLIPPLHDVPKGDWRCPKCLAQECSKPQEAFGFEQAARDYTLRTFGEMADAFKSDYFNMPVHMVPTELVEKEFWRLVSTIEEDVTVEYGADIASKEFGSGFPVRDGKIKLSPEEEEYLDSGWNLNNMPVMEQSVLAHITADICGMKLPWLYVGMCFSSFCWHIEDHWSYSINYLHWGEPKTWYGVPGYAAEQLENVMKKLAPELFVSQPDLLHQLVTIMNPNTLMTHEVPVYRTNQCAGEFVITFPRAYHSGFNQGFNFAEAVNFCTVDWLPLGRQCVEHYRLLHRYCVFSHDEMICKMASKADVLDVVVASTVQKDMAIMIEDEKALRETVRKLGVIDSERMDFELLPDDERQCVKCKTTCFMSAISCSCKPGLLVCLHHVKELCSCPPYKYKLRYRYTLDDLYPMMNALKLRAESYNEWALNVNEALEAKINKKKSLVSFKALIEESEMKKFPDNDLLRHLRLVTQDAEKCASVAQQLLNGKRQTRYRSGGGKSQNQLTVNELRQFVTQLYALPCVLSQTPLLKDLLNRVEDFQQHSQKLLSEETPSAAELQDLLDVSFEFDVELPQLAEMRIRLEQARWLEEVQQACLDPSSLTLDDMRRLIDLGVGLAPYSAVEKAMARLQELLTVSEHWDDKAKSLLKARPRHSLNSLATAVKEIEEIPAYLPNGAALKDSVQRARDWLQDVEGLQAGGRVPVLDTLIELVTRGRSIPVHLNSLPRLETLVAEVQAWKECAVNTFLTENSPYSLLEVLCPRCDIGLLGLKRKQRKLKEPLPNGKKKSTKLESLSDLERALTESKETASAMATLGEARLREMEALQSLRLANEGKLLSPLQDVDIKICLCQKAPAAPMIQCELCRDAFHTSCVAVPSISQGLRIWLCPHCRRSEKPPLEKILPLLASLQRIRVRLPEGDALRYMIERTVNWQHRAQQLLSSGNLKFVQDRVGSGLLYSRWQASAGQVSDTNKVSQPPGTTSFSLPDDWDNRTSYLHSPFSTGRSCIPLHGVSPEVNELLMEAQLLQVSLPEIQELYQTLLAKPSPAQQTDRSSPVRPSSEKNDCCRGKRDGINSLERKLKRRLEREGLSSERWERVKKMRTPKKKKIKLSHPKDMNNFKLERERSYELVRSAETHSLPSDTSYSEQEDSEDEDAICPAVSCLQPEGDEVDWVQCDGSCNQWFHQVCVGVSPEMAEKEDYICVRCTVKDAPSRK
structure (smiles),measurement,setting,value
C[C@@H]1O[C@@H](O[C@H]2C[C@@H](O)[C@]3(CO)[C@H]4[C@H](O)C[C@]5(C)[C@@H](C6=CC(=O)OC6)CC[C@]5(O)[C@@H]4CC[C@]3(O)C2)[C@H](O)[C@H](O)[C@H]1O,Potency,[1],inactive
same,outcome,[2],inactive
same,outcome,[3],inactive
same,outcome,[4],inactive
same,Potency,[5],117 nM (active) and 58.7 nM (active)
Cc1cc(SCc2sc(-c3ccc(C(F)(F)F)c(F)c3)nc2C)ccc1OCC(=O)O,Potency,[6],2.21 µM (active)
same,Potency,[1],2.82 µM (active)
same,Potency,[7],1.75 µM (active) and 1.96 µM (active) and 1.97 µM (active)
same,Potency,[8],39.8 µM (active)
same,Potency,[9],35.5 µM (active)
same,outcome,[3],inactive
same,outcome,[4],inactive
same,Potency,[5],23.4 µM (active)
CC(=O)[C@H]1CC[C@H]2[C@@H]3CC[C@H]4C[C@H](O)CC[C@]4(C)[C@H]3C(=O)C[C@]12C,outcome,[2],inactive
CC(O)(CS(=O)(=O)c1ccc(F)cc1)C(=O)Nc1ccc(C#N)c(C(F)(F)F)c1 (configuration not stated),Potency,[1],inactive
same,outcome,[2],inactive
N[C@@H](Cc1ccc(Oc2cc(I)c(O)c(I)c2)c(I)c1)C(=O)O,Potency,[6],6.31 µM (active)
same,Potency,[7],11.2 µM (active) and 4.94 µM (active)
same,Potency,[8],50.1 µM (active)
same,Potency,[9],inactive
same,outcome,[3],inactive
same,outcome,[4],inactive
same,Potency,[5],inactive
CNC(=O)N1N=C(c2ccc(N)cc2)c2cc3c(cc2CC1C)OCO3 (configuration not stated),Potency,[1],inactive
Cc1ccc(-c2nc3ccc(C)cn3c2CC(=O)N(C)C)cc1,Potency,[7],inactive
same,outcome,[3],inactive
same,outcome,[4],inactive
same,Potency,[5],inactive
CCN(C(C)=O)c1cccc(-c2ccnc3c(C#N)cnn23)c1,Potency,[7],inactive
same,outcome,[3],inactive
same,outcome,[4],inactive
same,Potency,[5],inactive
